Molecules are shown by their SMILES. Values joined by “and” are separate entries in the source; they are usually repeats but may differ in a detail not shown here. Equal values may be shown once. Where a structure was tested more than once in an assay, its records may differ in their call. Active and inactive are the calls of the source. How the source made its calls: active means hit-call score of the fitted dose curve at least 0.9, where 1 is the maximum; inconclusive means response in the unintended direction; inactive means score below 0.9.

This assay deals with Thyroperoxidase (TPO), gene 54314. The assay is described as follows: CCTE_Simmons_AUR_rTPO: CCTE's Amplex UltraRed Assay for Thyroperoxidase (TPO) Inhibition, Simmons Lab (AID 2283662).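 On AC50: potency for loss of signal meaning inhibition of peroxidase activity.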 The method, then:
CCTE_Simmons_AUR_rTPO is a biochemical, single-readout assay that uses microsomes from rat thyroid gland in a tissue-based cell-free assay. Measurements were taken 0.5 hour after chemical dosing in a 384-well plate.CCTE_Simmons_AUR_rTPO is the assay component measured from the CCTE_Simmons_AUR_rTPO assay. It is designed to make measurements of thyroperoxidase (TPO) activity as detected with fluorescence intensity signals using the Amplex UltraRed technology as a form of enzyme activity reporter.Data from the assay component CCTE_Simmons_AUR_rTPO was analyzed at the endpoint, CCTE_Simmons_AUR_rTPO, in the positive analysis fitting direction relative to DMSO as the negative control and baseline of activity. Using a type of enzyme reporter, the Amplex UltraRed assay, loss-of-signal activity can be used to understand decreased peroxidase activity in the presence of excess […]. To generalize the intended target to other relatable targets, this assay endpoint is annotated to the oxidoreductase intended target family, where the subfamily is peroxidase.
As described previously (Paul et al., 2014), the AUR substrate was repurposed to detect peroxidase (ie, TPO) activity in the presence of excess H2O2 for the AUR-TPO assay. The reaction profile for the 384-well format AUR-TPO assay is scaled to an 80 ul assay volume containing 25 uM AUR, 300 uM H2O2, and 5 ug microsomal protein in 200 mM phosphate buffer. The assay concentration of thyroid microsomal protein was approximately […]. First, rat microsomes containing TPO and diluent 200mM potassium phosphate buffer were added to opaque, black 384-well plates (Greiner, BioExpress; Kaysville, Utah) using an automated liquid handler (BioTek MicroFlo; Winooski, Vermont) with a plastic 5 ul tubing cassette. Similarly, AUR was added next by automated liquid handling. Test compounds were administered using a HDRT as described earlier to achieve a 0.5% final DMSO concentration. Finally, H2O2 (300 uM, final concentration) was then added by the BioTek MicroFlo to initiate the reaction. Microplates were incubated at 37C in the dark for 30min. Plates were then shaken on a fluorescence plate reader (FLUOStar Optima, BMG LabTech; GmbH, Germany), and endpoint fluorescence (top read) was measured using 10 flashes per well at 544/590nm excitation/emission. Three biological replicates of technical singles were run for every chemical concentration tested. A titrated range of MMI served as a positive control for TPO inhibition on each plate of the AUR-TPO screening campaign. Test chemicals were administered as a titrated series of 8 concentrations from 5 nM up to 87.5 uM [final] for 30 minutes prior to single endpoint detection. Dimethylsulfoxide [DMSO] was used as the vehicle control. Methimazole [MMI] was used as the positive control and was administered as a titrated series of 8 concentrations from 1 nM up to 271 uM [final].
For `O=C(O)CS`, the compound was classed as inactive.

With `C[C@]12CC[C@@H]3c4ccc(O)cc4CC[C@H]3[C@@H]1CC[C@@H]2O`, the AC50 is 4.86 µM (active).

For `CCCCC/C=C\C=C\C(=O)OCC`, the AC50 is 38.6 µM (active).

On to `CC/C(=C(\c1ccccc1)c1ccc(OCCN(C)C)cc1)c1ccccc1`, for which the result was inactive and the AC50 is 24.2 µM (active).

For the compound `CCc1cccc(O)c1`, the AC50 was 16.6 µM (active).

For the compound `CCCCCCOc1ccc(O)cc1`, the AC50 is 8.69 µM (active).

With `CCCc1ccc(N)cc1`, the AC50 is 0.0301 µM (active).

Turning to `CC(=O)Nc1cc(S(=O)(=O)O)cc2cc(S(=O)(=O)O)c(N=Nc3ccccc3)c(O)c12`, the AC50 is 40.8 µM (active).

In the case of `O=c1cc[nH]cc1`, the compound was called inactive.

As for `CC(C)(C)c1cccc(O)c1`, the AC50 was 18.9 µM (active).

Consider `c1ccc2scnc2c1`, for which the AC50 is 56 µM (active) and 16.7 µM (active).

Regarding `O=C(c1ccc(OCCN2CCCCC2)cc1)c1c(-c2ccc(O)cc2)sc2cc(O)ccc12`, the call was inactive.

In the case of `O=c1cc(-c2ccc(O)cc2)oc2cc(O)cc(O)c12`, the concentration at half-maximal activity (AC50) is 4.81 µM (active).

For the compound `C#C[C@]1(O)CC[C@H]2[C@@H]3CCc4cc(O)ccc4[C@H]3CC[C@@]21C`, the AC50 was 9.38 µM (active).

In the case of `CCCCCCCCCCCCOCCOS(=O)(=O)O`, the AC50 was 50.8 µM (active).

For the compound `[O-]/[N+](=N\O)c1ccccc1`, the compound was classed as inactive.

Consider `CN1CCc2cccc3c2[C@H]1Cc1ccc(O)c(O)c1-3`, for which the AC50 is 0.522 µM (active).

For `CCCCCCCCCCCCS`, the AC50 was 7.49 µM (active).

For the compound `NC(N)=S`, the AC50 was 19.1 µM (active) and 12.3 µM (active).

In the case of `CC1=CCC(=C(C)C)CC1`, the outcome was inactive.

Regarding `CN(C)C(=O)Nc1ccccc1`, the AC50 was 43.8 µM (active).

For `O=C(O)C1=NN(c2ccc(S(=O)(=O)O)cc2)C(=O)C1`, the AC50 is 36.4 µM (active).

`O=C1OC2(c3ccc(O)cc3Oc3cc(O)ccc32)c2ccccc21`: the AC50 was 10.2 µM (active).

With `O=Cc1ccccc1O`, the outcome was inactive.

As to `COc1ccccc1O`, the AC50 is 21.7 µM (active).

`Cc1cccc(O)c1`: the AC50 is 19.6 µM (active).

For the compound `CC(=O)OC/C=C(C)/C=C/C=C(C)/C=C/C1=C(C)CCCC1(C)C`, the AC50 was 50.9 µM (active).

On to `CCCc1ccc(O)cc1`, for which the call was inactive.

Regarding `CCC(C)(C)C1CCC(=O)CC1`, the AC50 was 39.3 µM (active).

Consider `CCCCCCCCOC(=O)c1ccc(O)cc1`, for which the AC50 was 52.8 µM (active).

These data come from PubChem BioAssay (EPA / NIEHS).
